About 79,000 compounds went through this panel and 15% of them were active in at least one assay; those are over-represented in the sample as a whole. Unmarked numbers belong to inactive results. Calls of active or inactive are those of the source. Rule as the data show it: active = growth inhibition above about 70%; inactive = the rest.

The nature of experiment [1]: NCI Yeast Anticancer Drug Screen. Data for the rad50 strain (AID 155).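 Also: 0% = growth of vehicle-only cultures of the same strain.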 Conditions: S. cerevisiae rad50 strain growth inhibition; at 50.0 µM; active compounds read high. In short, it runs like this: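 DNA repair mutant yeast, compound exposure, growth read-out; inhibition is taken relative to vehicle.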
A short description of experiment [2]: NCI Yeast Anticancer Drug Screen. Data for the mec2-1 strain (AID 157). Conditions: S. cerevisiae mec2-1 strain, at 50.0 µM, active compounds read high. In short, it runs like this:
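mec2-1 yeast strain, carrying an alteration in DNA damage repair or cell cycle control, was exposed to compounds; growth inhibition was measured relative to vehicle-treated controls.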

The nature of experiment [3]: NCI Yeast Anticancer Drug Screen. Data for the sgs1 mgt1 strain (AID 161).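 Also: 0% = growth of cultures given vehicle only.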 To be noted: S. cerevisiae sgs1 mgt1 strain, at 50.0 µM, active compounds read high. In short, it runs like this:
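This yeast growth screen uses a strain with defined DNA-repair lesions; compound-treated growth is compared with vehicle-treated growth.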

Experiment [4] in a line: NCI Yeast Anticancer Drug Screen. Data for the cln2 rad14 strain (AID 165).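 Also: 0% = growth equal to vehicle treated cultures.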 Conditions: S. cerevisiae cln2 rad14 strain, at 50.0 µM, active compounds read high. The procedure, abridged: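 Yeast carrying cln2 and rad14 alterations (cell cycle control and DNA damage repair) were exposed to compounds. Growth inhibition was measured against vehicle-treated controls.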
Experiment [5] can be described thus: NCI Yeast Anticancer Drug Screen. Data for the bub3 strain (AID 167). To be noted: S. cerevisiae bub3 mutant strain, at 50.0 µM, active compounds read high. In short, it runs like this: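 In this screen, a yeast mutant lacking normal mitotic checkpoint function is challenged with compound. Relative growth versus vehicle gives the inhibition value.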
The nature of experiment [6]: NCI Yeast Anticancer Drug Screen. Data for the mlh1 rad18 strain (AID 175). To be noted: S. cerevisiae mlh1 rad18 strain growth inhibition; at 50.0 µM; active compounds read high. In short, it runs like this:
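Growth inhibition of the yeast strain was measured after compound exposure and expressed relative to vehicle-treated controls. The strain carries defined defects in DNA damage repair.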

Consider `COC(=O)[C@H]1[C@H]2C[C@@H]3c4[nH]c5ccccc5c4CCN3C[C@H]2C[C@@H](O)[C@@H]1OC(=O)c1cc(OC)c(OC)c(OC)c1`, for which the growth inhibition is 23.1% in experiment [1]; -1.35% in experiment [2]; 19.4% in experiment [3]; 8.75% in experiment [4]; 21% in experiment [5]; 20.9% in experiment [6].

As to `CCOC(OCC)C(N)=O`, the growth inhibition in experiment [1] is 2.75%; in experiment [2], -12.1%; in experiment [3], -1.6%; in experiment [4], 11.3%; in experiment [5], -6.3%; in experiment [6], 2.65%.

Take `CN(C)CNc1ncnc2onc(-c3ccccc3)c12`: the growth inhibition in experiment [1] was 10.1%; in experiment [2], 14.5%; in experiment [3], 13.7%; in experiment [4], 11.6%; in experiment [5] it was -5.5%; in experiment [6] it was -4.15%.

`CN(Cc1ccccc1)C(=O)c1cccc(C(=O)N(C)Cc2ccccc2)c1`: the growth inhibition in experiment [1] was 9.85%; in experiment [2], 22.5%; in experiment [3], 19.1%; in experiment [4], 13.8%; in experiment [5] it was 21.7%; in experiment [6], 17.6%.

As for `CN1C(=O)c2c(ccc3c2OCO3)C2C(O)Cc3cc4c(cc3C21)OCO4` (stereo unspecified), the growth inhibition is 6.85% in experiment [1]; 9.9% in experiment [2]; 21.8% in experiment [3]; 27.9% in experiment [4]; 7.15% in experiment [5]; -51% in experiment [6].

On to `Clc1ccc2cn[nH]c2c1`, for which the growth inhibition in experiment [1] is -50.4%; in experiment [2] it was -28.1%; in experiment [3], -23.2%; in experiment [4], 3.3%; in experiment [5] it was -18.9%; in experiment [6], -9.3%.

For `CCCCCN(C(=O)CCC)c1ccccc1`, the growth inhibition was 45.8% in experiment [1]; 8.5% in experiment [2]; 24.5% in experiment [3]; 17.7% in experiment [4]; 3.2% in experiment [5]; 41.8% in experiment [6].

As for `COC1=CC(=O)C(CC=C(C)C)=CC1=O`, the growth inhibition in experiment [1] was 5.65%; in experiment [2], -9.9%; in experiment [3], -1.2%; in experiment [4], -62.4%; in experiment [5], -8.9%; in experiment [6], -3.2%.

For `COc1ccc(Nc2ccnc(N)n2)cc1`, the growth inhibition was 5.15% in experiment [1]; -27.4% in experiment [2]; 1.25% in experiment [3]; -0.35% in experiment [4]; 14.2% in experiment [5]; -13.2% in experiment [6].

With `COc1ccc(NS(=O)(=O)c2ccc(N=Cc3c4ccccc4nc4ccccc34)cc2)nn1`, the growth inhibition in experiment [1] is 96.8% (active); in experiment [2] it was 95.5% (active); in experiment [3], 91.6% (active); in experiment [4], 79.9% (active); in experiment [5], 93.5% (active); in experiment [6], 90.8% (active).

For `Clc1ccccc1CSc1cnnc(Cl)c1SCc1ccccc1Cl`, the growth inhibition is 28.6% in experiment [1]; 12.2% in experiment [2]; 31.6% in experiment [3]; 39.6% in experiment [4]; 5.2% in experiment [5]; 21.9% in experiment [6].

As for `CC(SC(=S)N1CCOCC1)C(=O)O` (stereo unspecified), the growth inhibition in experiment [1] was 2.65%; in experiment [2] it was -6.8%; in experiment [3], -1.6%; in experiment [4], -4.8%; in experiment [5], -6.05%; in experiment [6] it was -7.6%.

In the case of `CC(=O)N1Cc2c(nc[nH]c2=O)C1C` (stereo unspecified), the growth inhibition was -8.05% in experiment [1]; 27.4% in experiment [2]; -7.6% in experiment [3]; 14.9% in experiment [4]; 5.2% in experiment [5]; 0.45% in experiment [6].

Turning to `N#Cc1c(C#N)c(-c2cccc([N+](=O)[O-])c2)n(-c2ccccc2)c1N`, the growth inhibition is 15.9% in experiment [1]; 15.5% in experiment [2]; -35.6% in experiment [3]; 2.15% in experiment [4]; -16.6% in experiment [5]; -16.5% in experiment [6].

For the compound `COc1ccc2[nH]c(=O)cc(C)c2c1`, the growth inhibition is -5.35% in experiment [1]; -4.1% in experiment [2]; -1.6% in experiment [3]; -37.7% in experiment [4]; 18.9% in experiment [5]; -85.3% in experiment [6].

For `CC1CC(=O)Nc2ccccc2N1C(=O)C1CC1` (stereo unspecified), the growth inhibition in experiment [1] is -8.15%; in experiment [2] it was -33.4%; in experiment [3], -2.75%; in experiment [4] it was 2.7%; in experiment [5], -11.6%; in experiment [6], -1.85%.

Regarding `C[C@]12C=CC(=O)C=C1[C@@H](F)C[C@H]1[C@@H]3CC[C@](O)(C(=O)CO)[C@@]3(C)C[C@H](O)[C@@]12F`, the growth inhibition in experiment [1] is -11.9%; in experiment [2] it was -26.4%; in experiment [3], 4.8%; in experiment [4], 66.8%; in experiment [5], 2.85%; in experiment [6], -9.9%.

In the case of `C=C1C2CCC3(CCC4C5(C)CCCC4(C=NC5)C3C2)C1O` (stereo unspecified), the growth inhibition in experiment [1] was 8.5%; in experiment [2], -10.7%; in experiment [3] it was 3.6%; in experiment [4] it was 6.75%; in experiment [5], -7.3%; in experiment [6], 1.6%.

With `C#CC(N)=O`, the growth inhibition in experiment [1] is -9.6%; in experiment [2], 11.4%; in experiment [3], -0.6%; in experiment [4], -20.6%; in experiment [5], -6%; in experiment [6] it was 4.4%.

On to `Clc1cc2nc(C3CCCO3)[nH]c2cc1Cl` (stereo unspecified), for which the growth inhibition was 24.3% in experiment [1]; 2.15% in experiment [2]; 29.5% in experiment [3]; 5% in experiment [4]; 19.9% in experiment [5]; 55.2% in experiment [6].

Consider `CC1C=CC(C)c2c(-c3ccccc3)oc(-c3ccccc3)c21` (stereo unspecified), for which the growth inhibition in experiment [1] is 17%; in experiment [2], 8.6%; in experiment [3], -1.5%; in experiment [4], -2.6%; in experiment [5], -0.4%; in experiment [6], 9.7%.
